Laboratory results as given in ChEMBL document CHEMBL3433997, “St. Jude Leishmania screening dataset” (2016).

target: Solute carrier family 2, facilitated glucose transporter member 1 (Homo sapiens) (UniProt P11166); experiment: ST_JUDE_LEISH: Cytotoxicity at 2uM final concentration against transgenic Leishmania Mexicana promastigotes LmGLUT1 that are glucose transport deficient and complemented with the human glucose transporter GLUT1. Activity is measured by DNA content using SYBR green in vitro; format: functional
Sequence (P11166 whole entry): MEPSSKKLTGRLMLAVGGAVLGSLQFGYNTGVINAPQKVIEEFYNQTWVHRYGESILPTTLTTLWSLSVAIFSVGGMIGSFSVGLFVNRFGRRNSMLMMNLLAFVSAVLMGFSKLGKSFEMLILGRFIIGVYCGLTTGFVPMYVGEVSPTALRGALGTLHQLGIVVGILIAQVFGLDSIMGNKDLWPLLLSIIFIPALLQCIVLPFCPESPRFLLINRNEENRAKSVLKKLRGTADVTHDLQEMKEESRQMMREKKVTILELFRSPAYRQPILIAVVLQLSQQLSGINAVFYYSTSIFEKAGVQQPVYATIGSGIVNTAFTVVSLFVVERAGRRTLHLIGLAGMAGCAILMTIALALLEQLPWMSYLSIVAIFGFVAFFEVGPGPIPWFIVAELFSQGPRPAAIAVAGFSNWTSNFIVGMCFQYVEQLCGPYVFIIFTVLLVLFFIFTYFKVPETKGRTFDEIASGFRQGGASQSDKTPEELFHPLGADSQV

Structure (SMILES) | inhibition [%]
CC(C)(CN1CCCC1)CN(Cc1ccc(-c2ccc(C(F)(F)F)cc2)cc1)C(=O)Cn1c(CCc2cccc(F)c2F)nc(=O)c2ccccc21 | 10.3
COc1ccc(CNC2CCN(C)CC2)cc1-c1ccc(S(=O)(=O)NCc2ccccc2)cc1 | 3.88
Cc1cccc2nc(-c3cccc(-c4ccc(CN5CCC(C(N)=O)CC5)cc4)c3)[nH]c12 | 9.22
O=C(N[C@H]1CCN(Cc2ccc(OCCN3CCNCC3)c(Cl)c2)C1)c1ccc(Cl)c(Cl)c1 | -1.27
COc1ccc(CC(=O)Nc2ccc(Nc3nc(C)cc(N(C)C)n3)cc2)cc1 | 10.3
CCN(CC)CCN(Cc1ccc(-c2ccc(C(F)(F)F)cc2)cc1)C(=O)Cn1c(CCc2ccc(F)c(C#N)c2)nc(=O)c2ccccc21 | 6.73
c1ccc2cc3c(Nc4ccc(N5CCCCC5)cc4)ccnc3cc2c1 | 2.76
CC(Oc1ccc(Cl)cc1)C(=O)Nc1cc(C(F)(F)F)ccc1N1CCOCC1 (stereo not drawn) | 8.02
O=C(Nc1cc(C(F)(F)F)cc(C(F)(F)F)c1)N1CCC(CCN2CCC(c3c[nH]c4ccccc34)CC2)CC1 | 5.87
Cc1nnc(-c2cccc(Nc3ccnc4cc(-c5nccs5)ccc34)c2)o1 | 11.2
CCCc1cc(OC)c(C[C@@H]2c3cc(O)c(Cl)cc3CCN2C)cc1OC | 3.17
COc1ccccc1CN1CCC(NC(=O)c2ccc(-c3ccc(N(C)C)cc3)s2)CC1 | 9.96
Nc1nc(N)c2c(ccc3c2ccn3CCCC2CCCNC2)n1 (stereo not drawn) | 0.22
CC(C)(C)c1ccc(CNC(=O)c2ccc(-c3nc4ccc(Cl)cc4[nH]3)cc2)cc1 | 1.67
CCCCn1c(=N)c(C(=O)NCc2cccnc2)cc2c(=O)n3cccc(C)c3nc21 | 4.38
CC(C)c1cccc(OCC2CCN(c3ncc(C(=O)NC4CC4)cc3Cl)CC2)c1 | 1.56
O=C1C(=Cc2c(O)ccc3ccccc23)SC(=NCc2ccccc2)N1Cc1ccccc1 | 3.93
CN1CCN(c2ccc(CNc3ccc4ncc(-c5ccc(OC(F)(F)F)cc5)n4n3)cc2)CC1 | -2.29
COc1cc(C(F)(F)F)cc2[nH]c(CNCCCNc3nc4ccccc4[nH]3)cc12 | 4.4
CCC(CC)N1CCN(CC(=O)Nc2ccc([N+](=O)[O-])cc2C(=O)Nc2cccc(OC)c2)CC1 | 3.1
CC(=O)N1N=C(c2[nH]c3ccc(Br)cc3c2C)OC1c1ccccc1 (stereo not drawn) | 4.69
CN1CCC(NCc2ccc(-c3ccc(S(=O)(=O)NCc4ccccc4)c(F)c3)cc2)CC1 | 12.7
O=C(Nc1ccc(-c2nc3cc4ccccc4cc3[nH]2)cc1)c1cccc(Br)c1 | 3.09
CN(C)CCN(Cc1ccccc1)c1ccc([N+](=O)[O-])cc1C(F)(F)F | 7.95

target: Hexose transporter 1 (Plasmodium falciparum) (UniProt O97467); experiment: ST_JUDE_LEISH: Cytotoxicity at 2uM final concentration against transgenic Leishmania Mexicana promastigotes LmPfHT that are glucose transport deficient and complemented with the Plasmodium falciparum hexose transporter. Activity is measured by DNA content using SYBR green in vitro; format: functional

Structure (SMILES) | inhibition [%]
CC(Cc1ccc(NC(=O)c2ccc(CC(C)NCc3ccc(Cl)c(Cl)c3)cc2)cc1)NCCc1cccc(Cl)c1 (stereo not drawn) | -0.71
CCn1c(Sc2ccc([N+](=O)[O-])c(C#N)c2)nnc1-c1ccc(Cl)cc1 | 7.38
Cc1ccc(CN2CCCN(Cc3ccc(C(=O)Nc4ccc(Cl)cc4)cc3)CC2)s1 | 2.74
CCN(CC)CCN1C(=O)c2oc3ccc(Cl)cc3c(=O)c2C1c1ccc(SC)cc1 (stereo not drawn) | -2.27
COc1ccc(-c2cnc(N)c(-c3nc4cc(Br)ccc4[nH]3)c2)cc1 | 11.3
COc1ccc(Cc2nc(/N=C(\N)Nc3ccccc3)ccc2OC)cc1 | 1.68
NC1CCCN(Cc2ccc(-c3ccc(-c4nc5ccccc5[nH]4)s3)cc2)C1 (stereo not drawn) | 5.92
O=C(Nc1ccccc1)NC1CCN(CCC2(c3ccc(Cl)c(Cl)c3)COCN(C(=O)c3ccccc3)C2)C1 (stereo not drawn) | 4.43
CN1CCN(Cc2ccc(-c3ccc4c(Nc5ccc(F)cc5Cl)ccnc4c3)o2)CC1 | 0.83
O=C(CCCCCNC(=O)c1ccc(O)c(-c2ccc(Cl)c(Cl)c2)c1)NCCN1CCOCC1 | 3.57
Cc1cc(C(=O)CN2C(=O)NC3(CCCc4ccccc43)C2=O)c(C)n1Cc1ccc(F)cc1 (stereo not drawn) | 2.54
O=C(NCc1ccc(Cl)cc1)c1ccc(CN2CCCN(CC3CCCCC3)CC2)cc1 | 5.73
O=C(Nc1ccc(-c2nc3ccccc3[nH]2)cc1)c1ccc(N2CCCC2)c([N+](=O)[O-])c1 | 2.01
Cc1cc(F)ccc1-c1nc(N(C)CCN(C)C(=O)N(C)c2ccccc2)nc2c1ccc(=O)n2-c1c(F)cccc1F | 3.18
CN(CCN1CCC(c2c[nH]c3ccccc23)CC1)c1ccc(-c2nc3cc(Cl)c(Cl)cc3[nH]2)cc1 | 0.16
CC(C)(CN1CCCC1)CN(Cc1ccc(-c2ccc(C(F)(F)F)cc2)cc1)C(=O)Cn1c(CCc2cccc(F)c2F)nc(=O)c2ccccc21 | 8.05
COc1ccc(CNC2CCN(C)CC2)cc1-c1ccc(S(=O)(=O)NCc2ccccc2)cc1 | 4.24
Cc1cccc2nc(-c3cccc(-c4ccc(CN5CCC(C(N)=O)CC5)cc4)c3)[nH]c12 | 9.68
O=C(N[C@H]1CCN(Cc2ccc(OCCN3CCNCC3)c(Cl)c2)C1)c1ccc(Cl)c(Cl)c1 | -3.15
COc1ccc(CC(=O)Nc2ccc(Nc3nc(C)cc(N(C)C)n3)cc2)cc1 | 17.7

Structure (SMILES) | inhibition [%]
CCN(CC)CCN(Cc1ccc(-c2ccc(C(F)(F)F)cc2)cc1)C(=O)Cn1c(CCc2ccc(F)c(C#N)c2)nc(=O)c2ccccc21 | 7.67
c1ccc2cc3c(Nc4ccc(N5CCCCC5)cc4)ccnc3cc2c1 | 4.37
CC(Oc1ccc(Cl)cc1)C(=O)Nc1cc(C(F)(F)F)ccc1N1CCOCC1 (stereo not drawn) | 10.4
O=C(Nc1cc(C(F)(F)F)cc(C(F)(F)F)c1)N1CCC(CCN2CCC(c3c[nH]c4ccccc34)CC2)CC1 | 4.12
Cc1nnc(-c2cccc(Nc3ccnc4cc(-c5nccs5)ccc34)c2)o1 | 11.8
CCCc1cc(OC)c(C[C@@H]2c3cc(O)c(Cl)cc3CCN2C)cc1OC | 2.87
COc1ccccc1CN1CCC(NC(=O)c2ccc(-c3ccc(N(C)C)cc3)s2)CC1 | 12.6
Nc1nc(N)c2c(ccc3c2ccn3CCCC2CCCNC2)n1 (stereo not drawn) | -0.13
CC(C)(C)c1ccc(CNC(=O)c2ccc(-c3nc4ccc(Cl)cc4[nH]3)cc2)cc1 | 1.77
CCCCn1c(=N)c(C(=O)NCc2cccnc2)cc2c(=O)n3cccc(C)c3nc21 | 5.85
CC(C)c1cccc(OCC2CCN(c3ncc(C(=O)NC4CC4)cc3Cl)CC2)c1 | -0.04
O=C1C(=Cc2c(O)ccc3ccccc23)SC(=NCc2ccccc2)N1Cc1ccccc1 | 2.01
CN1CCN(c2ccc(CNc3ccc4ncc(-c5ccc(OC(F)(F)F)cc5)n4n3)cc2)CC1 | -1.23
COc1cc(C(F)(F)F)cc2[nH]c(CNCCCNc3nc4ccccc4[nH]3)cc12 | 6.5
CCC(CC)N1CCN(CC(=O)Nc2ccc([N+](=O)[O-])cc2C(=O)Nc2cccc(OC)c2)CC1 | 1.8
CC(=O)N1N=C(c2[nH]c3ccc(Br)cc3c2C)OC1c1ccccc1 (stereo not drawn) | 4.06
CN1CCC(NCc2ccc(-c3ccc(S(=O)(=O)NCc4ccccc4)c(F)c3)cc2)CC1 | 13.2
O=C(Nc1ccc(-c2nc3cc4ccccc4cc3[nH]2)cc1)c1cccc(Br)c1 | 1.07
CN(C)CCN(Cc1ccccc1)c1ccc([N+](=O)[O-])cc1C(F)(F)F | 7.06
